Data reported in PubChem BioAssay (NCI).
Compounds without any hit were thinned out: in the full panel of roughly 83,000, 20% have a hit.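 Single-concentration screen, 48 h exposure, 96-well plates. Endpoint: percent growth. Below 10 = active.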 Activity calls are given as the source filed them.

Tests used:
Assay in all cases: NCI-60 one-dose screen, 48 h (100 = growth as untreated, 0 = no growth, -100 = all killed)
Conditions in all cases: 10 µM unless noted
NCI-H23 lung = system: NCI-H23 lung
NCI-H226 lung = system: NCI-H226 lung
NCI-H322M lung = system: NCI-H322M lung
HOP-62 NSCLC = system: HOP-62 NSCLC
NCI-H460 lung = system: NCI-H460 lung
HOP-92 NSCLC = system: HOP-92 NSCLC
NCI-H522 lung = system: NCI-H522 lung
A549/ATCC NSCLC = system: A549/ATCC NSCLC
786-0 renal = system: 786-0 renal
COLO 205 colon = system: COLO 205 colon

Measured: growth

COc1cc(/C=C/C(=O)c2ccc(F)cc2)ccc1OCCCCOc1ccc(/C=C/C(=O)c2c(C)nc3ccccc3c2C)cc1OC
inactive: NCI-H23 lung 74.9% | NCI-H226 lung 69.4% | NCI-H322M lung 103% | HOP-62 NSCLC 90.2% | NCI-H460 lung 104% | HOP-92 NSCLC 84.5% | NCI-H522 lung 59.1% | A549/ATCC NSCLC 76.9% | 786-0 renal 86.7% | COLO 205 colon 119%

C=CCn1c(C)nc2ccc(Nc3nc(Nc4ccc5nc(C)n(CC=C)c5c4)c4ccccc4n3)cc21
active: NCI-H322M lung -13.4% | HOP-62 NSCLC -61.5% | NCI-H460 lung -69.5% | NCI-H522 lung -90.7% | A549/ATCC NSCLC -83.1% | 786-0 renal -93.8% | COLO 205 colon -92.3%
inactive: NCI-H23 lung 32.8% | NCI-H226 lung 67.4% | HOP-92 NSCLC 43.2%

O=C(CSC(=S)n1cnnc1)NC(=O)c1ccccc1
inactive: NCI-H23 lung 102% | NCI-H226 lung 100% | NCI-H322M lung 103% | HOP-62 NSCLC 106% | NCI-H460 lung 112% | HOP-92 NSCLC 101% | NCI-H522 lung 92.4% | A549/ATCC NSCLC 114% | 786-0 renal 104% | COLO 205 colon 119%

CCCCNCCCCCNc1cc(OC)cc2cccnc12
inactive: NCI-H23 lung 101% | NCI-H226 lung 96.5% | NCI-H322M lung 106% | HOP-62 NSCLC 88% | NCI-H460 lung 106% | HOP-92 NSCLC 49.2% | NCI-H522 lung 94% | A549/ATCC NSCLC 95.9% | 786-0 renal 90.1% | COLO 205 colon 93.7%

COC1/C=C/OC2(C)Oc3c(C)c(O)c4c(O)c(c(/C=N/Nc5ccc([N+](=O)[O-])cc5[N+](=O)[O-])c(O)c4c3C2=O)NC(=O)C(C)=C/C=C/C(C)C(O)C(C)C(O)C(C)C(OC(C)=O)C1C (stereo not given)
active: NCI-H23 lung 4.25% | NCI-H226 lung -57.2% | HOP-92 NSCLC -60.8% | NCI-H522 lung -42.5%
inactive: NCI-H322M lung 93.9% | HOP-62 NSCLC 42.2% | NCI-H460 lung 59.5% | A549/ATCC NSCLC 82.9% | 786-0 renal 24.4% | COLO 205 colon 24.9%

OB1OCc2cc(/C=C/c3cccc(C(F)(F)F)c3)ccc21
inactive: NCI-H23 lung 21.6% | NCI-H322M lung 20.7% | COLO 205 colon 25.6%
active: NCI-H226 lung -10.2% | HOP-62 NSCLC -17.7% | NCI-H460 lung -10.1% | HOP-92 NSCLC -27.9% | NCI-H522 lung 3.78% | A549/ATCC NSCLC 1.8% | 786-0 renal -27.2%

COc1c(B(O)O)cccc1-c1cc(C)c2c(ccc3[nH]ncc32)n1
inactive: NCI-H23 lung 78.4% | NCI-H226 lung 89.7% | NCI-H322M lung 74.3% | HOP-62 NSCLC 46.3% | NCI-H460 lung 71% | HOP-92 NSCLC 41.8% | NCI-H522 lung 62.6% | A549/ATCC NSCLC 75.1% | 786-0 renal 40.9% | COLO 205 colon 93.3%

C=C1CC[C@@H]2[C@](C)(COC(C)=O)[C@H](OC(C)=O)CC[C@@]2(C)[C@@H]1CC(Nc1ccc(S(=O)(=O)Nc2ncccn2)cc1)C1=CCOC1=O (stereo not given in full)
inactive: NCI-H23 lung 29.6% | NCI-H322M lung 50.9% | HOP-62 NSCLC 126% | NCI-H460 lung 18.1% | HOP-92 NSCLC 56.3% | A549/ATCC NSCLC 44.7%
active: NCI-H226 lung -16.6% | NCI-H522 lung -67.7% | 786-0 renal -10.1% | COLO 205 colon -12.1%

N=C(N)c1ccc(-c2ccc(-c3ccc(Cl)cc3Cl)s2)cc1
inactive: NCI-H23 lung 56.5% | NCI-H226 lung 77.9% | NCI-H322M lung 13.9% | HOP-62 NSCLC 34.1% | HOP-92 NSCLC 75.2%
active: NCI-H460 lung -66.3% | NCI-H522 lung -28.6% | A549/ATCC NSCLC -30.2% | 786-0 renal -18% | COLO 205 colon -31.6%

CCOC(=O)C#Cc1c(C(=O)OCC)nnn1Cc1ccc([N+](=O)[O-])cc1
active: NCI-H522 lung -33.4% | COLO 205 colon -22.2%
inactive: NCI-H23 lung 86.2% | NCI-H226 lung 70.4% | NCI-H322M lung 100% | HOP-62 NSCLC 113% | NCI-H460 lung 98.7% | HOP-92 NSCLC 40.6% | A549/ATCC NSCLC 96.1% | 786-0 renal 65.6%

CCN(CC)CCn1c2ccc(OC)cc2c2sc3cc(OC)ccc3c(=O)c21
active: NCI-H460 lung 9.41%
inactive: NCI-H23 lung 23.1% | NCI-H226 lung 71.4% | NCI-H322M lung 29.8% | HOP-62 NSCLC 38.1% | HOP-92 NSCLC 41.7% | NCI-H522 lung 48.1% | A549/ATCC NSCLC 19.1% | 786-0 renal 11.1% | COLO 205 colon 18.6%

CCCNC(=O)Nc1ccc2cc3ccc(NC(=O)NCCC)cc3nc2c1
inactive: NCI-H23 lung 86.4% | NCI-H226 lung 90.7% | NCI-H322M lung 100% | HOP-62 NSCLC 81.8% | NCI-H460 lung 104% | HOP-92 NSCLC 79.2% | NCI-H522 lung 79% | A549/ATCC NSCLC 95.9% | 786-0 renal 82.3% | COLO 205 colon 99.3%

COC(=O)/C=C1/SC(=Nc2cccc(OC)c2)N(CCc2c[nH]c3ccc(O)cc23)C1=O
inactive: NCI-H23 lung 76.1% | NCI-H226 lung 89.6% | NCI-H322M lung 95.2% | HOP-62 NSCLC 69.8% | NCI-H460 lung 61.3% | HOP-92 NSCLC 50.4% | NCI-H522 lung 54.3% | A549/ATCC NSCLC 87.3% | 786-0 renal 74.3% | COLO 205 colon 106%

CN(c1cc2ncc(=O)[nH]c2cc1NC(N)=NCc1ccc(Cl)cc1)C1CCCCC1
inactive: NCI-H23 lung 88.1% | NCI-H226 lung 72.8% | NCI-H322M lung 84.5% | HOP-62 NSCLC 80.8% | NCI-H460 lung 40.3% | HOP-92 NSCLC 28% | NCI-H522 lung 30.5% | A549/ATCC NSCLC 89.3% | 786-0 renal 68.5%
active: COLO 205 colon -63.6%

CCNCCNc1cc(-c2ccc(C(F)(F)F)cc2)c(C#N)c2nc3ccccc3n12
active: NCI-H23 lung -83.7% | NCI-H226 lung -66.1% | NCI-H322M lung -56.2% | HOP-62 NSCLC -67.7% | NCI-H460 lung -81.4% | HOP-92 NSCLC -81.2% | NCI-H522 lung -69% | A549/ATCC NSCLC -76.4% | 786-0 renal -96.2% | COLO 205 colon -80.4%

CCOC(=O)c1ccc(NC(=O)c2nc(-c3cc(OC)c(OC)c(OC)c3)n(-c3ccc(Cl)cc3)n2)cc1
inactive: NCI-H23 lung 91.3% | NCI-H226 lung 90.9% | NCI-H322M lung 81.1% | HOP-62 NSCLC 97.6% | NCI-H460 lung 97.1% | HOP-92 NSCLC 71.8% | NCI-H522 lung 67.2% | A549/ATCC NSCLC 88.9% | 786-0 renal 93.5% | COLO 205 colon 104%

O=C(N/N=C/c1ccc(Cl)cc1)c1[nH]c2ccc(Cl)cc2c1-c1ccccc1
inactive: NCI-H23 lung 42.1% | NCI-H226 lung 10.9% | NCI-H322M lung 37.6% | HOP-62 NSCLC 23.9% | A549/ATCC NSCLC 42.9% | 786-0 renal 22.1%
active: NCI-H460 lung 4.43% | HOP-92 NSCLC -7.26% | NCI-H522 lung -32% | COLO 205 colon -72.4%

CCc1ccc(CCCC(=O)O)cc1
inactive: NCI-H23 lung 96.5% | NCI-H226 lung 95.1% | NCI-H322M lung 101% | HOP-62 NSCLC 87% | NCI-H460 lung 108% | HOP-92 NSCLC 91.1% | NCI-H522 lung 89.9% | A549/ATCC NSCLC 97.7% | 786-0 renal 95.4% | COLO 205 colon 112%

CSc1nnc(-c2cc3c([nH]c4ccccc43)c(-c3cccc(O)c3)n2)n1-c1ccccc1
active: NCI-H522 lung -15%
inactive: NCI-H23 lung 55.1% | NCI-H226 lung 51.6% | NCI-H322M lung 43.3% | HOP-62 NSCLC 47.6% | NCI-H460 lung 12.1% | HOP-92 NSCLC 48.7% | A549/ATCC NSCLC 46.1% | 786-0 renal 24.1% | COLO 205 colon 85.3%

CCOC(=O)c1cc(C(=O)c2cc(OC)c(OC)c(OC)c2)n2ncccc12
inactive: NCI-H23 lung 38% | NCI-H226 lung 29.6% | NCI-H322M lung 48.1% | HOP-62 NSCLC 32.2% | NCI-H460 lung 10.3% | HOP-92 NSCLC 73.6% | NCI-H522 lung 34.8% | A549/ATCC NSCLC 24.1% | 786-0 renal 26.5%
active: COLO 205 colon -24.7%

COCCn1cc(-c2csc(-c3cn(C)c4ccc(Br)cc34)n2)c2cccnc21
inactive: NCI-H23 lung 76.1% | NCI-H226 lung 86.4% | NCI-H322M lung 74.2% | HOP-62 NSCLC 70.8% | NCI-H460 lung 26.8% | HOP-92 NSCLC 65.3% | A549/ATCC NSCLC 40.2% | 786-0 renal 19.8% | COLO 205 colon 46.6%
active: NCI-H522 lung -35.7%

CC(C)(Sc1cc(C(C)(C)C)c(OC(=O)CCCC(=O)O)c(C(C)(C)C)c1)Sc1cc(C(C)(C)C)c(OC(=O)CCCC(=O)O)c(C(C)(C)C)c1
inactive: NCI-H23 lung 29.5% | NCI-H226 lung 64.8% | NCI-H322M lung 49.5% | HOP-62 NSCLC 38% | HOP-92 NSCLC 73% | NCI-H522 lung 37.8% | A549/ATCC NSCLC 21.4% | 786-0 renal 49.7% | COLO 205 colon 58.4%
active: NCI-H460 lung 9.34%

O=C1Nc2ccccc2/C1=C/c1nc2ccccc2c(=O)[nH]1
inactive: NCI-H23 lung 75.8% | NCI-H226 lung 94.5% | NCI-H322M lung 101% | HOP-62 NSCLC 76.3% | NCI-H460 lung 95.1% | HOP-92 NSCLC 94.1% | NCI-H522 lung 94.1% | A549/ATCC NSCLC 100% | 786-0 renal 104% | COLO 205 colon 117%

N#CC1=C(N)Oc2c(ccc3ccccc23)C1c1ccccc1 (stereo not given)
inactive: NCI-H23 lung 25.7% | NCI-H226 lung 61.6% | NCI-H322M lung 55.6% | HOP-62 NSCLC 12.8% | HOP-92 NSCLC 38.2% | A549/ATCC NSCLC 10.8% | 786-0 renal 13.5%
active: NCI-H460 lung 6.31% | NCI-H522 lung -15.8% | COLO 205 colon -49.8%

O=C(Nc1ccccc1O)c1ccc(CNC(=O)c2sccc2Nc2ccnc(C(F)(F)F)c2)cc1
active: NCI-H522 lung 7.48%
inactive: NCI-H23 lung 51.7% | NCI-H226 lung 54.8% | NCI-H322M lung 51% | HOP-62 NSCLC 65.6% | NCI-H460 lung 42% | HOP-92 NSCLC 20.9% | A549/ATCC NSCLC 66.5% | 786-0 renal 60.4% | COLO 205 colon 73.3%

O=c1c2cccc3c(N4CCCC4)ccc(c32)c2nc3ccccc3n12
inactive: NCI-H23 lung 68.2% | NCI-H226 lung 55.3% | NCI-H322M lung 95.1% | HOP-62 NSCLC 66.1% | NCI-H460 lung 16.1% | HOP-92 NSCLC 40.7% | NCI-H522 lung 71.2% | A549/ATCC NSCLC 35.6% | 786-0 renal 88.3% | COLO 205 colon 63.6%

COc1ccc(-c2nn(-c3cccc(Cl)c3)cc2-c2cc(-c3ccc(Br)cc3)nc(N)n2)cc1
inactive: NCI-H23 lung 87.3% | NCI-H226 lung 86% | NCI-H322M lung 80.4% | HOP-62 NSCLC 88% | NCI-H460 lung 93.9% | HOP-92 NSCLC 91% | NCI-H522 lung 68.3% | A549/ATCC NSCLC 81.2% | 786-0 renal 88.1% | COLO 205 colon 102%
